Consider four compounds from PubChem BioAssay (NCATS).

Inconclusive results are not listed. The source made the active and inactive calls. Unless noted, calls follow the shape of the dose curve; as a rule, active = well fitted curve in the direction sought with a large enough effect; inconclusive = small, poorly fitted or top-dose-only effect, or another doubt; inactive = no such curve, though single readings can be large; an effect the other way counts as inactive or inconclusive.

Test [1] addresses Cytochrome P450 1A2 (Homo sapiens) (UniProt P05177). Put plainly: p450-cyp1a2 (AID 410; calls by dose curve; also: potency is read from the fitted curve at half-maximal effect). In outline: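 Luminescent demethylation readout: Luciferin-ME (100uM, equal to Km) turned over by 20nM CYP1A2 for 60 min at room temperature after NADPH regeneration addition, following 10 min compound preincubation. Normalization used 57 uM furafylline as full inhibition.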
Test [2] concerns the target Glucocorticoid receptor (Homo sapiens) (UniProt P04150). In words: GR-GFP Redistribution (AID 450;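 active = compounds whose dose series gives a full or clear partial fitted curve of increased nuclear translocation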; also: potency is read from the fitted curve at half-maximal effect). The conditions noted are these: U2OS GR-GFP nuclear translocation, laser cytometry, 2 h.
Test [3] shares this target. In words: GR-EFC Redistribution (AID 451; calls by dose curve; also: potency is read from the fitted curve at half-maximal effect). To be noted: CHO-K1 GR-EFC translocation, beta-gal luminescence, 2 h. In outline: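 CHO-K1 cells stably expressing nuclear-localized β-gal enzyme acceptor and GR fused C-terminally to the enzyme donor fragment; ligand-driven nuclear translocation restores β-gal by complementation. Compounds titrated up to 46 uM final, 2 h at 37 °C; luminescence read.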

For test [4], the target named is Mitogen-activated protein kinase 10 (Mus musculus) (UniProt Q61831). In words: JNK3 AlphaScreen Assay (AID 530; active = well fitted curve in either direction with a large enough effect, not every such curve was filed as active;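 also: kinase came from lysate of stimulated human HepG2 cells; signal reports phosphorylation of biotinylated GST-cJun 1-79 at Ser73 with 10 µM ATP; % is scaled to controls: 0 for no effect and ±100 for the full control effect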). Summed up:
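Phosphorylation of biotinylated GST-cJun(1-79) at Ser73 is measured by AlphaScreen proximity luminescence. Enzyme is JNK3 in HepG2 lysates activated with interleukin-1beta and tumor necrosis factor alpha; ATP is 10 uM final.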

Test [5] deals with 3',5'-cyclic-AMP phosphodiesterase 4B (Homo sapiens) (UniProt Q07343). In words: qHTS Assay for Inhibitors of PDE-IV (AID 607; active = well fitted activation curve with a large enough effect in the main read-out, with a control signal flat, not every such curve was filed as active; also: % of control where 0% means no effect). Summed up: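 HEK293 ACTOne cells with CNG channel (1000/well), endogenous PDE4; membrane potential dye, compounds up to 22.9 uM final. Fluorescence Ex 535/Em 590; RO 20-1724 (100 uM final) as reference.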
Test [6] deals with Cytochrome P450 2C19 (Homo sapiens) (UniProt P33261). In words: qHTS Assay for Inhibitors and Substrates of Cytochrome P450 2C19 (AID 899). Also: nearly all actives have a fitted effect of over 60% in size. Also: potency is read from the fitted curve at half-maximal effect. Summed up:
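In 50mM KPO4, the reaction held 5nM enzyme and KM-level (10uM) Luciferin-H EGE; it ran 60 min at 37C after NADPH regeneration and a 10 min compound preincubation. Luminescence values were scaled to 57uM ketoconazole as complete inhibition.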

The nature of test [7]: qHTS Assay for Lipid Storage Modulators (AID 1519; calls by dose curve; as to activity change, negative = inhibition: % is scaled to controls: 0 for no effect and ±100 for the full control effect). The conditions noted are these: Drosophila S3 cells, BODIPY lipid droplet/cell ratio, laser cytometry, cells loaded with oleic acid; for activity change, negative = inhibition: at 57.5 µM (top of the series). Summed up: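 Cells seeded at 5,000 per well were treated with compounds over a concentration series and loaded with oleic acid (400 uM, as added). Lipid droplet fluorescence (488 nm excitation, 500-530 nm channel) was read by laser-scanning cytometry and normalized to 20 uM Triacsin C.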

In test [8] the target is Ubiquitin carboxyl-terminal hydrolase 1 (Homo sapiens) (UniProt O94782). Put plainly: Inhibitors of USP1/UAF1: Pilot qHTS (AID 504865).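 Also: rhodamine fluorescence freed from ubiquitin-rhodamine substrate followed over time; top concentration of the series differs between compounds; % is scaled to controls: 0 for no effect and ±100 for the full control effect; nearly all actives have a fitted effect of over 35% in size.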 Summed up: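 Enzyme-free wells gave the negative control, while test wells held 1nM USP1/UAF1 preincubated with compound for 15 min at room temperature. Ub-Rho at 150nM final started the reaction, and fluorescence at 480/540 nm was recorded kinetically.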

Test [9] concerns Zika virus NS2B-NS3 protease. Put plainly: Primary screen GU AMC qHTS for Zika virus inhibitors (AID 1347154).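 Also: 0% = no-inhibitor control and -100% = no-enzyme control; nearly all actives have a fitted effect of over 70% in size.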 Summed up:
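Unlinked Zika NS2B hydrophilic domain/NS3 protease domain noncovalent complex (25 nM final) in 10 mM Tris-HCl pH 8.0, 0.01% Tween 20, with AMC peptide substrate. Fluorescence (ex 340, em 450 nm) change over 15 min, room temperature; percent inhibition fitted to 4-parameter Hill equation.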

The target of test [10] is DNA dC->dU-editing enzyme APOBEC-3G (Homo sapiens) (UniProt Q9HC16). Put plainly: qHTS for inhibitors of Vif-A3G interactions: Validation (AID 588379). Also: 0% is about no effect. Summed up: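 Yellow fluorescence (Ex 488, Em 500-530) of Vif-coexpressing HeLa A3G-eYFP cells, scanned by Acumen cytometer, reports blocked A3G degradation. Cells plated at 700/well overnight at 37 deg C before compound addition, then a further overnight compound incubation at 37 deg C.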

Test [11] concerns the target Cytochrome P450 2C9 (Homo sapiens) (UniProt P11712). In words: qHTS Assay for Inhibitors and Substrates of Cytochrome P450 2C9 (AID 883). Also: potency is read from the fitted curve at half-maximal effect; nearly all actives have a fitted effect of over 60% in size. In outline:
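CYP2C9 deoxyluciferin hydroxylation, 37C, 60 min with NADPH regeneration; 10nM enzyme, 100uM Luciferin-H (KM). Glo detection reagent stopped reaction; luminescence normalized to sulphaphenazole (57uM) full inhibition.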

The target is the same in test [12]. Put plainly: Cytochrome P450 family 2 subfamily C member 9 (CYP2C9) small molecule antagonists: luciferase biochemical (cell-free) qHTS assay (AID 1645842; active = well fitted curve in the direction sought with a large enough effect in the repeat runs; an effect the other way counts as inactive or inconclusive; also: % is scaled to controls: 0 for no effect and ±100 for the full control effect; nearly all actives have a fitted effect of over 55% in size). In outline:
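P450-Glo CYP2C9 system: proluciferin substrate with enzyme in mix containing 0.4% BSA, 10 min at room temperature, then NADPH regeneration solution added and incubated 1 h at 37C. Detection reagent stopped reaction; luminescence read after 20 min as RLU.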

[13] abbreviates: measured here: cell count channel max response.
[14] abbreviates: measured here: lipid channel max response.

Glucocorticoid receptor (Homo sapiens), sequence (P04150 whole entry, looked up, the tested form may be a part): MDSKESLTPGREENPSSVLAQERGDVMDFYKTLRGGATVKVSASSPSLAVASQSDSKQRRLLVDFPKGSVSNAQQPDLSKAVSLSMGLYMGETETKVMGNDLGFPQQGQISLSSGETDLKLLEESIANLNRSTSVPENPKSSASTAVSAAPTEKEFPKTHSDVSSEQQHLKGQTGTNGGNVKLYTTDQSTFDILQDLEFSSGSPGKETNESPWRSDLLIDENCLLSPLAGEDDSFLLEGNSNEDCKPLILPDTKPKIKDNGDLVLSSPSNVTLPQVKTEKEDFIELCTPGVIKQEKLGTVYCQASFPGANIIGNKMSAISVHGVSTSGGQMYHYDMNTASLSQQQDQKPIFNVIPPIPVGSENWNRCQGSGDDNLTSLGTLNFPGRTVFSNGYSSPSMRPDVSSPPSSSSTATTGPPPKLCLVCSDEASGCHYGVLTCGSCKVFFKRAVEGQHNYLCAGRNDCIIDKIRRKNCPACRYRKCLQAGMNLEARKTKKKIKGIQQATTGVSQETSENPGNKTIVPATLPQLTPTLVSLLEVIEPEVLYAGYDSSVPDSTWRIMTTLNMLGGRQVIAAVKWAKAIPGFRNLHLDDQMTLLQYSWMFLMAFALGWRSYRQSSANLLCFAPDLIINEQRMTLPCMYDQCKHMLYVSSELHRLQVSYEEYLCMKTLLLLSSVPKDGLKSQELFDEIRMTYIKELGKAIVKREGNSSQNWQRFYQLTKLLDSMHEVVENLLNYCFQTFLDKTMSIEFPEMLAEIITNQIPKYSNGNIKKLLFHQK
DNA dC->dU-editing enzyme APOBEC-3G (Homo sapiens), sequence (Q9HC16 whole entry, looked up): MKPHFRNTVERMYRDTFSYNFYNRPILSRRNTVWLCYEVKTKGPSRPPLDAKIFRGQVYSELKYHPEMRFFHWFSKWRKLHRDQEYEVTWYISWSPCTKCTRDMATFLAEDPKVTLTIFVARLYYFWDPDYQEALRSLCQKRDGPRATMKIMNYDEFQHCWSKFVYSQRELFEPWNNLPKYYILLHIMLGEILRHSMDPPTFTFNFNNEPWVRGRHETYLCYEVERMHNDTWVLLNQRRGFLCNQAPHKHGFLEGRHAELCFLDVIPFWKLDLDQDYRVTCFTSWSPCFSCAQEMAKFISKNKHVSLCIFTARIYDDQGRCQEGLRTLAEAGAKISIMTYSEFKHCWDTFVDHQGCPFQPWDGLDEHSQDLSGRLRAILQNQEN
Cytochrome P450 1A2 (Homo sapiens), sequence (P05177 whole entry, looked up): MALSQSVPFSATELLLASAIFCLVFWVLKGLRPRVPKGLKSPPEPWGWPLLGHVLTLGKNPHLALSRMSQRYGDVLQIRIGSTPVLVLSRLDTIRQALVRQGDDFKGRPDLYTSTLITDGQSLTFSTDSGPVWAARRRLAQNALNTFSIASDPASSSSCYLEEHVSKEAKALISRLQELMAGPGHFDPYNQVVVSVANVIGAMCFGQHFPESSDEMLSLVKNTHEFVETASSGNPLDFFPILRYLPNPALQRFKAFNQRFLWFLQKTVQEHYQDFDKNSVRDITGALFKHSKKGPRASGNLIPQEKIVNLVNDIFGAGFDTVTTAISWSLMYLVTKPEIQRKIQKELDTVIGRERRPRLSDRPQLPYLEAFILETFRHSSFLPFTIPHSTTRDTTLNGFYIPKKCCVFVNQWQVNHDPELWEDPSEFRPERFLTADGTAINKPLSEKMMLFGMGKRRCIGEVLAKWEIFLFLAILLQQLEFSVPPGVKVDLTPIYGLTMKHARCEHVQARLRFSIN
Ubiquitin carboxyl-terminal hydrolase 1 (Homo sapiens), sequence (O94782 whole entry, looked up): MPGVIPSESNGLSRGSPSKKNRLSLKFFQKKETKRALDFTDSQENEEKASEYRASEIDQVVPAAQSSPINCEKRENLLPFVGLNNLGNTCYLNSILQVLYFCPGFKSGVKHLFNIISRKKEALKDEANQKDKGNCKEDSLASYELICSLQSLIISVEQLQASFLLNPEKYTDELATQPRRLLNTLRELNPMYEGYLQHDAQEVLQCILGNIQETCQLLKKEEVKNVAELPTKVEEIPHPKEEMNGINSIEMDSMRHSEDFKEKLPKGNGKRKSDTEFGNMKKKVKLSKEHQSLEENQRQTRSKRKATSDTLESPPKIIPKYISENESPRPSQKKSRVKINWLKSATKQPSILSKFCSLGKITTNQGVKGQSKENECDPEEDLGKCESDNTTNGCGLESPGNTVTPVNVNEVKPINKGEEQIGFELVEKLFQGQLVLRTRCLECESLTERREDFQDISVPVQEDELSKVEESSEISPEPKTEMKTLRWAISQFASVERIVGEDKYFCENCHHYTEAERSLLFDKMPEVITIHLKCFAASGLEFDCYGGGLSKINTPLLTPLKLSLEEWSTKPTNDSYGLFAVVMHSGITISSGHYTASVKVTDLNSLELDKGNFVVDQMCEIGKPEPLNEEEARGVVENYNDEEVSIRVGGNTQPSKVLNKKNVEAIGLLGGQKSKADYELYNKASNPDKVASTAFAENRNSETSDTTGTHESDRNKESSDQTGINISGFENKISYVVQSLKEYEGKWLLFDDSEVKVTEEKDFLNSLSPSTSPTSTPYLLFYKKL
3',5'-cyclic-AMP phosphodiesterase 4B (Homo sapiens), sequence (Q07343 whole entry, looked up): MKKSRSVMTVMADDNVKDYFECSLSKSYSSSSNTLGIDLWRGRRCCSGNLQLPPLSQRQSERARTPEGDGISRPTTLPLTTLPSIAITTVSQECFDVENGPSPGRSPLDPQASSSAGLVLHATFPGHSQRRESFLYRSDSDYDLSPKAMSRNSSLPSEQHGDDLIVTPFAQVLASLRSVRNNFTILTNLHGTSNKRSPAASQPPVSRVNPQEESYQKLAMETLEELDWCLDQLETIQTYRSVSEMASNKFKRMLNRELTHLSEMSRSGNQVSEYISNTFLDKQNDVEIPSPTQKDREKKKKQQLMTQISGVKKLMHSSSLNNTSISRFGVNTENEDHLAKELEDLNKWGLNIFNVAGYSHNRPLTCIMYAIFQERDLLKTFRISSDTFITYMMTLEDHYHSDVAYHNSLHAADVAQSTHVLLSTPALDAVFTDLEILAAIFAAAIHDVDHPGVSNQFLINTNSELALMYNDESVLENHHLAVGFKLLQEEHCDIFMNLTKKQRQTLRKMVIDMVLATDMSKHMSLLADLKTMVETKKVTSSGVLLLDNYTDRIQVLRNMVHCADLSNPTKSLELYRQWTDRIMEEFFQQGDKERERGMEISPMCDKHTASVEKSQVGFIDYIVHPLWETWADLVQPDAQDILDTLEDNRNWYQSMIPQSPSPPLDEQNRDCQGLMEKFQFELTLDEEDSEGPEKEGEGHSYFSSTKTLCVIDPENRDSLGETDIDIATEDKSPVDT
Cytochrome P450 2C19 (Homo sapiens), sequence (P33261 whole entry, looked up): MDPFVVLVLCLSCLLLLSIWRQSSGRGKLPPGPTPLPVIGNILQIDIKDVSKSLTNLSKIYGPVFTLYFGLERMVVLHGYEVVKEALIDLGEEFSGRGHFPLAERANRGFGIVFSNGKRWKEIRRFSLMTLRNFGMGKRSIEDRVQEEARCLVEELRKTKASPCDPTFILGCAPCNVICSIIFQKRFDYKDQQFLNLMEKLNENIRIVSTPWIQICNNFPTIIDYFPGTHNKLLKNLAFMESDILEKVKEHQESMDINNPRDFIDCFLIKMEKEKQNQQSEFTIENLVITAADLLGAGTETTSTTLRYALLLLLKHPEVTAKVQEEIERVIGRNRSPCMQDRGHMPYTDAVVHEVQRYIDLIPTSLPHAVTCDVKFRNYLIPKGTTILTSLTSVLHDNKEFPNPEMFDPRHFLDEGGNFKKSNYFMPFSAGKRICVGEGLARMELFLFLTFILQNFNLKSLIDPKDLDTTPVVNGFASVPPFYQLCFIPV
Cytochrome P450 2C9 (Homo sapiens), sequence (P11712 whole entry, looked up): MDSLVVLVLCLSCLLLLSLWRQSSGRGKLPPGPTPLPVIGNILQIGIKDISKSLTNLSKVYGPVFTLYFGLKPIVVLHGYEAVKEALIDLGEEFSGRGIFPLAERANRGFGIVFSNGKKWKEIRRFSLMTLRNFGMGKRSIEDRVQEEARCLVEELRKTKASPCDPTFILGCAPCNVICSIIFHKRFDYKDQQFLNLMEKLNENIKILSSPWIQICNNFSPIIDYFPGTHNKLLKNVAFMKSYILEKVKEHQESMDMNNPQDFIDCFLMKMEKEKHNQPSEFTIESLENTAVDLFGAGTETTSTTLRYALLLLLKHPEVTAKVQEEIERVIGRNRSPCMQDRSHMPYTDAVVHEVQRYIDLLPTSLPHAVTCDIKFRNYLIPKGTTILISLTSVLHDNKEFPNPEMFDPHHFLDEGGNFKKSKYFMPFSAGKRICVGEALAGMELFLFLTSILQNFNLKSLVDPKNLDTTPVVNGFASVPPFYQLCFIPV

As for `CCNCCCNCCCNCCCNCC`, the Potency result in test [1], in [4], in [5], in [6], in [8] and in test [9] was “inactive” in each case. Also, the Potency in [2] and in test [3] was > 46 µM (inactive) each time. The activity change, negative = inhibition in [7] is -4.07% (inactive). In addition, the figures for the max response in [7] (setting [13]) and in test [7] (setting [14]) were -26.1% and -12.2%, respectively.
On to `N#C/C(=C\c1ccc(O)c(O)c1)C(N)=O`, for which the Potency in test [1] is 39.8 µM (active); in test [2] it was > 46 µM (inactive); in test [3] it was > 46 µM (inactive). In addition, the Potency result in [5], in test [10] and in test [9] was “inactive” each time. Further, the activity change, negative = inhibition in test [7] was -11.6% (inactive). Also, the max response in test [7] (setting [13]) came out at 26.3%; in test [7] (setting [14]), 9.4%.
As to `CN(CC[C@@H](Oc1ccc(-c2ccccc2)cc1)c1ccc(F)cc1)CC(=O)O`, the Potency result in [1], in [4], in test [10], in [9] and in [12] was “inactive” in each case. In addition, the Potency in test [2] is > 46 µM (inactive); in test [3], > 46 µM (inactive); in [11] it was 2.51 µM (active); in test [6], 6.31 µM (active).
On to `N[C@H]1CCN(O)C1=O`, for which the Potency in test [2] is > 46 µM (inactive). Moreover, the Potency entry in test [4], in test [8], in [10] and in test [9] was “inactive” throughout. In addition, in test [7], the activity change, negative = inhibition was -6.49% (inactive). Further, the max response was -8.46% in test [7] (setting [13]) and -12.7% in test [7] (setting [14]).
